SENP6 block – SENP6 protease inhibition; Q9GZR1; Recombinant SENP6 catalytic domain, aminoluciferin luminescence; inhibition, % at 10 µM; hit rate 1.8% among 330,000; AID 2599;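 active = inhibition above about 50% at the single tested dose, limit read from the data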;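 also: plate controls were DMSO wells with enzyme for no effect and DMSO wells lacking enzyme for full effect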
Target sequence (Q9GZR1 628-1112 limits assumed): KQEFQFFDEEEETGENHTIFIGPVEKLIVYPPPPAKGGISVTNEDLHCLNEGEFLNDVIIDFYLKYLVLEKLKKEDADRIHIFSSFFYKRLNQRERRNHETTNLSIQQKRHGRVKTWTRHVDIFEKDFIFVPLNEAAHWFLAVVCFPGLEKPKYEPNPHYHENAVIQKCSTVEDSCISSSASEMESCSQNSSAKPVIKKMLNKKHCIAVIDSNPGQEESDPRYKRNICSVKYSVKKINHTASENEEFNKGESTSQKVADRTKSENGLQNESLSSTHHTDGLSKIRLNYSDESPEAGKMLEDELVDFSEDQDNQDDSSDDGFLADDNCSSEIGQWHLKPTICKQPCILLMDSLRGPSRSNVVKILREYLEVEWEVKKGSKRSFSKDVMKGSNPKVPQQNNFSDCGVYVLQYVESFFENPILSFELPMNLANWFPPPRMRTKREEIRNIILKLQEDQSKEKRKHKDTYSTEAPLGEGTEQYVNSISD
SENP7 inh – SENP7 protease inhibition; hit rate 1.5% among 330,000; Q9BQF6; AID 434973; recombinant SENP7, Z-RLRGG-aminoluciferin luminescence, 40 min; inhibition, % at 5 µM;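 active = inhibition above about 50% at the single test dose, limit read from the data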;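 also: plate controls were DMSO with enzyme for no effect and no enzyme buffer wells for full effect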
HSP90 inh – inhibitors of HSP90 luciferase refolding in rabbit reticulocyte lysate; AID 1789; hit rate 0.91% among 290,000; luciferase refolding luminescence, 3 h; inhibition, % at 5.6 µM;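 active = inhibition above the screen-wide mean plus 3 SD, computed separately per campaign, cut at about 16% in these data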;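 also: 0% = DMSO wells and 100% = 60 µM geldanamycin wells; inhibitors lower the luminescence because luciferase stays unfolded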
LGR2 antag – blocks bursicon-induced cAMP signaling via Drosophila LGR2; HEK293 LGR2, CRE-luciferase, bursicon-stimulated, 4 h; inhibition, % at 9.99 µM; hit rate 0.35% among 380,000; AID 720647;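 active = drop in luminescence signal, shown as inhibition above about 50% in the replicate tests, limit read from the data, passing the limit was not always enough; inconclusive = probably only some replicates passing the limit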;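 also: agonist challenge used bursicon conditioned medium at about half maximal strength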
SENP8 block-1 – blocks human SENP8 cleavage of Nedd8 substrate; inhibition, % at 20 µM; recombinant SENP8, Nedd8 substrate fluorescence; AID 602440; hit rate 0.64% among 360,000; Q96LD8; in the data active = inhibition mostly above about 40%, no sharp cut-off; inactive = mostly below about 27%
Target sequence (Q96LD8 whole entry, looked up): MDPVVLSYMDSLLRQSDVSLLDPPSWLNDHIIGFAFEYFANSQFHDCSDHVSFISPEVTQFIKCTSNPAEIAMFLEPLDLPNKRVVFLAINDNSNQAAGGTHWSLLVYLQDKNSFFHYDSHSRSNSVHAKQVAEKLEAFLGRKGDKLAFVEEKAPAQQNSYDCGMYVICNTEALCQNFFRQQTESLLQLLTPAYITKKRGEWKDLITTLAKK
SENP8 block-2 – inhibitors of human SENP8 protease | purified SENP8, Z-RLRGG-aminoluciferin cleavage, luminescence | inhibition, % at 10 µM | hit rate 1.2% among 330,000 | Q96LD8; in the data active = inhibition above about 50%
Starred values were filed as active, the others as inactive; ? = inconclusive; . = no result shown. The list is not random: actives were taken first. Their share in the collection is about 2.3%.

SMILES | SENP6 block | SENP7 inh | HSP90 inh | LGR2 antag | SENP8 block-1 | SENP8 block-2
COC(=O)c1sc(NC(=O)c2ccco2)nc1C | 39 | 28 | -3 | -16 | -28 | 22
O=C1C2C3C=CC(CC3)C2C(=O)N1/N=C/c1ccc(O)c(O)c1 (stereo not drawn) | -8 | 4 | -5 | . | 22 | -11
O=[N+]([O-])c1nn(-c2ccc3c(c2)OCCO3)n(O)c1=NC1CCCCC1 | 28 | 4 | 1 | . | 26 | 3
CCCc1cn(CC[C@H]2CC[C@@H](NC(=O)Nc3ccccc3F)[C@H](CO)O2)nn1 | . | . | . | 12 | . | .
CC(=O)c1ccc(NC(=S)Nc2cccc3ccccc23)cc1 | 91* | 53* | 9 | -7 | -390 | 65*
COc1ccc(CC(NC(C)=O)C(=O)NC2CCN(S(=O)(=O)c3ccccc3)CC2)c(OC)c1 (stereo not drawn) | -23 | 1 | 17* | 14 | 0 | 4
C[C@@H]1CN([C@@H](C)CO)C(=O)c2cc(NC(=O)CCC(F)(F)F)ccc2O[C@@H]1CN(C)Cc1ccc(Oc2ccccc2)cc1 | . | . | . | -9 | . | .
Cc1noc(C)c1C(=O)Nc1nc2ccccc2s1 | 97* | 98* | . | 6 | -45 | 94*
C[C@@H]1CN([C@H](C)CO)C(=O)c2cc(NC(=O)Nc3ccc4c(c3)OCO4)ccc2O[C@@H](C)CCCCO[C@@H]1CN(C)C(=O)NC1CCCCC1 | . | . | . | 13 | . | .
c1ccc(-n2nnnc2Sc2ncnc3sc4c(c23)CCCC4)cc1 | 7 | 5 | 1 | 66* | -110 | 3
Cc1noc(C)c1NC(=O)N[C@H]1CC[C@H](CC(=O)N2CCN(C)CC2)O[C@@H]1CO | . | . | . | 12 | . | .
COc1ccc2c3c(n(C)c2c1)[C@H](CO)N(C(=O)CC1CC1)CC31CCN(C(=O)CC2CC2)CC1 | . | . | . | 3 | . | .
CCOc1cc(/C=N/N=C(N)N)ccc1OCc1ccc(Cl)cc1 | . | . | 0 | 53* | 7 | .
C[n+]1cccc2ccc3c(c21)OC(N)=C(C#N)C3c1ccccc1 (stereo not drawn) | 10 | 4 | 9 | 12 | 1 | 1
O=[N+]([O-])c1ccc(O)c(C=Nc2ccc3nc(-c4ccccc4)[nH]c3c2)c1 | 71* | 64* | 0 | -49 | -362 | 37
COCC(=O)Nc1ccc2c(c1)[C@@H]1C[C@@H](CC(=O)NCc3cccnc3)O[C@@H](CO)[C@@H]1O2 | . | . | . | -4 | . | .
COc1cccc(-c2csc3ncnc(Sc4nnnn4C)c23)c1 | 4 | 9 | . | 46 | 15 | 8
CC(C)NC(=O)N(C)C[C@H]1OCCCC[C@H](C)Oc2ccc(NC(=O)c3ccccc3)cc2C(=O)N([C@H](C)CO)C[C@H]1C | . | . | . | -2 | . | .
O=C(Nc1cccc2ccccc12)N1CCN(c2ccccc2)CC1 | 11 | 3 | -2 | . | -462 | -6
O=C(Cn1c(-c2cncs2)nc2ccccc21)NCc1ccccc1 | -11 | -9 | 16* | -18 | 6 | -1
O/N=C/c1ccc2cccc(O)c2n1 | 0 | 4 | 4 | 12 | 14 | -4
O=C(Cc1ccccn1)N[C@H]1CC[C@H](CCNC(=O)c2cc(Cl)cc(Cl)c2)O[C@@H]1CO | . | . | . | 6 | . | .
C=CC(=O)N1C/C(=C/c2ccc(Cl)cc2)C(=O)/C(=C\c2ccc(Cl)cc2)C1 | . | . | . | 104* | -8 | .
O=S(=O)(c1ccc(F)cc1)c1snnc1-c1ccccc1 | . | . | 6 | 58* | 13 | .
COc1ccc(-n2c(C)c([N+](=O)[O-])c3ccc(O)c(CN(C)C)c32)cc1 | -12 | -8 | 2 | . | 42* | -10
SMILES | SENP6 block | SENP7 inh | HSP90 inh | LGR2 antag | SENP8 block-1 | SENP8 block-2
C[C@H](CO)N1C[C@H](C)[C@@H](CN(C)S(=O)(=O)c2ccc(Cl)cc2)OCCCC[C@H](C)Oc2ccc(NC(=O)CCCN(C)C)cc2C1=O | . | . | . | -15 | . | .
N#Cc1ccc(/C=C/C(=O)c2cccnc2)cc1 | -49 | -5 | -1 | 81* | -4 | -3
CO[C@@H]1CN(C)C(=O)c2cc(NC(=O)c3ccc(F)cc3)ccc2OC[C@@H](C)N(C(=O)CN(C)C)C[C@H]1C | . | . | . | -8 | . | .
O=C1C(Cl)=C(Nc2ccc3cn[nH]c3c2)C(=O)c2ccccc21 | . | . | 7 | -29 | 24 | .
Cc1noc(C)c1S(=O)(=O)Nc1ccc2c(c1)CC(=O)N([C@H](C)CO)C[C@@H](C)[C@@H](CN(C)Cc1ccc(Cl)c(Cl)c1)O2 | . | . | . | -16 | . | .
CCOc1ccc(/C=C2\SC(=S)N(NS(=O)(=O)c3ccc(C)cc3)C2=O)cc1OC | -10 | -8 | -3 | 5 | 43* | -4
Nc1ncnc2c(C3OC(CO)C(O)C3O)scc12 (stereo not drawn) | . | . | . | 98* | -496 | .
Cc1ccc(C=C2C=C(c3ccccc3)OC2=O)cc1 | . | . | . | . | -25 | .
O=C(O)c1ccc(N=Nc2c(O)[nH]c3cc(Cl)ccc23)cc1 | 97* | 97* | 3 | -60 | 37 | 95*
Cc1ccc(S(=O)(=O)Cn2nnnc2C(C(C)C)N2CCc3ccccc3C2)cc1 (stereo not drawn) | 29 | 10 | 4 | -4 | 64* | 1
CCN1CCN(c2cc(N3CCN(C(=O)c4ccco4)CC3)c3c4c(onc24)-c2ccccc2C3=O)CC1 | 10 | 3 | -2 | . | 68* | 3
CCOC(=O)N1CCN(C(=O)c2ccccc2NS(=O)(=O)c2ccc(C)cc2)CC1 | -18 | -6 | 0 | -9 | 10 | 8
Cn1nnnc1Sc1ncnc2scc(-c3ccsc3)c12 | -19 | -10 | . | 74* | 2 | -12
O=C(Nc1ccc(Br)cn1)c1cccc(C(=O)Nc2ccc(Br)cn2)c1 | 5 | -12 | 10 | -21 | 10 | -7
CCCCCCC(=O)Nc1nc(C)c(-c2csc(Nc3ccccc3OC)n2)s1 | 3 | 12 | 1 | -3 | -236 | 0
CC(C)NC(=O)Nc1ccc2c(c1)C(=O)N([C@H](C)CO)C[C@@H](C)[C@@H](CN(C)Cc1ccccc1)OCCCC[C@H](C)O2 | . | . | . | 6 | . | .
N=C1CCC(=N)c2c1c(O)c1ccccc1c2O | 63* | 24 | 5 | . | 89* | 39
Cc1nn2cc(-c3cccc(Cl)c3)cnc2c1Cl | -1 | 71* | 1 | -29 | 21 | 20
C[C@@H]1CN([C@@H](C)CO)C(=O)c2cc(C3=CCCC3)cnc2O[C@H]1CN(C)Cc1ccccc1 | . | . | . | 3 | . | .
COc1ccc(C(=O)Nc2ccccc2C(=O)O)cc1NC(=O)C(c1ccccc1)c1ccccc1 | 8 | -1 | -2 | -13 | 2 | 6
COc1cccc(C(=O)N/N=C(\C)CC(=O)Nc2ccc(N(C)C)cc2)c1 | 12 | 2 | -3 | -3 | 20 | 4

Screening results (PubChem)
